The record followed here is PubChem BioAssay AID1851 (National Center for Advancing Translational Sciences (NCATS), 2009).

The campaign covered roughly 16,000 compounds. About 5,700 (36%) were called active. Not shown: some 24% with an inconclusive outcome. This is one part of the list. Values without a mark were called inactive. Calls come from the whole dose curve; as a rule, active = well fitted curve in the direction sought with a large enough effect; inconclusive = small, poorly fitted or top-dose-only effect, or effect the other way; inactive = no such curve, though single readings can be large or run the other way.
% is set by controls: 0 for no effect and ±100 for the full control effect.

In this experiment the target is Cytochrome P450 1A2 (Homo sapiens) (UniProt P05177). Description: Cytochrome panel assay with activity outcomes. The following applies: recombinant CYP, pro-luciferin dealkylation, luminescence, p450-cyp1a2; series mostly up to 57.1 µM; activity, negative = inhibition: at the top concentration.
Chain of Cytochrome P450 1A2 (Homo sapiens) (P05177 whole entry, looked up): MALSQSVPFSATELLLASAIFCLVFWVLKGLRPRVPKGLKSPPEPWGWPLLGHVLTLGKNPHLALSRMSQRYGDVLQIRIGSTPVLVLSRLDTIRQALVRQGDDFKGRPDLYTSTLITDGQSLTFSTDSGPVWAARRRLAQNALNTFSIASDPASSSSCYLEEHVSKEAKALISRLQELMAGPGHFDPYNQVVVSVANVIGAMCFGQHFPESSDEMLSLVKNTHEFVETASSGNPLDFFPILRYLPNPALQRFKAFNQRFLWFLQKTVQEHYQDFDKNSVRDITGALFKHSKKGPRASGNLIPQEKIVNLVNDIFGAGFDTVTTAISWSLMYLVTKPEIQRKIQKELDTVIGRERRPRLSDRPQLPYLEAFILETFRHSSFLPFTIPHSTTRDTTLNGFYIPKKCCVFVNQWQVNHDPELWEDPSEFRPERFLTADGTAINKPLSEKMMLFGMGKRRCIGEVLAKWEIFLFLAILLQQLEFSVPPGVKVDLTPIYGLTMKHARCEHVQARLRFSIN
As to `CS(=O)(=O)N1CCC[C@@]2(CCN(c3ccccn3)C2)C1`, the “activity, negative = inhibition” value is -10.5%. For orientation: AC50 means the concentration at which the activity in the assay is half-maximal. For the compound `CC(C)NC(=O)N1CC[C@@]2(CCCN(C(=O)c3cccn3C)C2)C1`, the “activity, negative = inhibition” value is 1.6%. For the compound `O=C(Cc1ccccc1)N/N=C/c1cc(Br)c(Br)o1`, the AC50 was 2.24 µM (active). Regarding `CCn1c2ccccc2c2cc(NC(=O)CSc3nnc(-c4ccc(OC)c(OC)c4)n3N)ccc21`, the AC50 was 7.08 µM (active). In the case of `COc1ccccc1CNc1ncnc2ccc(-c3ccccc3OC)cc12`, the AC50 is 1 µM (active). For the compound `CCN1C(=O)[C@H]2[C@H]3[C@H](O)[C@H](O)C/C(=N/O[C@@H]4O[C@@H](COC(C)=O)[C@@H](OC(C)=O)[C@@H](OC(C)=O)[C@H]4OC(C)=O)[C@@H]3CC[C@@H]2C1=O`, the activity, negative = inhibition is -12.6% [at 11.4 µM].

Take `CN1CCCC2(CCN(C(=O)c3cnccn3)CC2)C1`: the “activity, negative = inhibition” value is -12.3%. For the compound `COC(=O)C(NS(=O)(=O)c1ccc(NC(C)=O)cc1)C(C)C` (stereo not drawn), the “activity, negative = inhibition” value was -19.1%. The same measure, in the same setting: the same measure for `NC(=O)[C@H]1CC2(CC(c3cccc(NC(=O)c4ccccc4)c3)=NO2)CN1C(=O)[C@H]1CCC(=O)N1` (stereo partly drawn): -9.8%; for `CC[C@]1(c2ncc[nH]2)Cc2ccccc2O1`: -31%. In the case of `O=C(c1cc(C(F)(F)F)cc(C(F)(F)F)c1)N1CCC2(CC1)CN(Cc1ccccc1)C2`, the AC50 entry was “inactive”. `COc1ccccc1/C=C/C(=O)c1ccc(Cl)cc1`: the AC50 is 3.55 µM (active). In the case of `Cc1ccc(NC(=O)NNC(=O)C2CC(c3cccnc3)=NO2)cc1` (stereo not drawn), the AC50 entry is “inactive”. With `Cc1ccccc1OCCNc1ccc(C(F)(F)F)cc1[N+](=O)[O-]`, the AC50 is 0.891 µM (active). Take `COc1ccc(C(=O)N2CCC3(CC2)CN(Cc2ccc(C#N)cc2)C3)cc1`: the “activity, negative = inhibition” value is -8.04%.

Turning to `COC(=O)c1ccc(-n2cncn2)c(F)c1`, the AC50 is 0.708 µM (active). Consider `Cc1ncc([N+](=O)[O-])n1CC(=O)NCc1ccccc1`, for which the “activity, negative = inhibition” value was -24%. For the compound `Cc1cc2cc(C)c3nnc(SCC(=O)NCc4ccc5c(c4)OCO5)n3c2cc1C`, the AC50 is 20 µM (active). Same read-out and setting: the same measure for `CC(CCc1ccccc1)NS(=O)(=O)c1ccccc1` (stereo not drawn): 14.1 µM (active).

As for `COc1ccc(C2CC(=O)CC(=O)C2n2cncn2)cc1` (stereo not drawn), the “activity, negative = inhibition” value was -6.41%.

Turning to `O=C(O)C1CCN(c2ncnc3ccc(-c4ccccc4C(F)(F)F)cc23)CC1`, the “activity, negative = inhibition” value was -19.1%.

For the compound `CC(C)OC(=O)CC12CN(C)CC(CC(=O)OC(C)C)(CN(C)C1)C2=O`, the “activity, negative = inhibition” value is -15.3%. For the compound `CCCCNc1cc(=O)oc2ccccc12`, the AC50 is 0.708 µM (active). For the compound `COc1ccccc1CN1CCC2(CC1)CCN(C(=O)c1ccco1)CC2`, the “activity, negative = inhibition” value is -0.397%.

`c1ccc(-c2nc3ccccn3c2NCc2ccc3c(c2)OCO3)cc1`: the AC50 is 1.78 µM (active). Take `[Cu].[O-]/N=C1/C(=[OH+])Nc2ccccc21.[O-]Nc1c(O)[nH]c2ccccc12`: the activity, negative = inhibition was -20.1% [at 2.29 µM]. Turning to `C[C@@H](CS(=O)(=O)Cc1ccccc1)C(N)=O`, the activity, negative = inhibition was -13.3% [at 11.4 µM].

Consider `O=C(Cc1ccccc1)N/N=C\c1ccc(Br)o1`, for which the AC50 is 4.47 µM (active). As for `Clc1ccc(Cl)c(Nc2ccnc(SCc3ccccc3)n2)c1`, the half-maximal activity concentration (AC50) was 0.501 µM (active). For the compound `COc1ccccc1NC(=O)CN1CCC(C(=O)c2ccc(F)cc2)CC1`, the “activity, negative = inhibition” value is -9.19%.

On to `O=P(O)(COc1ccccc1)COc1ccccc1`, for which the “activity, negative = inhibition” value was -1.64%. For `Cn1c(C(=O)Nc2ccccc2)cc2sccc21`, the AC50 is 8.91 µM (active).

On to `CN(C)c1ncc2nc(CCc3ccccc3)c(=O)n(-c3ccccc3)c2n1`, for which the half-maximal activity concentration (AC50) was 0.794 µM (active). For the compound `COc1ccc(CNc2nc3nc4c(c(=O)n3[nH]2)CCC4)cc1`, the “activity, negative = inhibition” value was -14.6%.

With `COc1cc(CNCCc2c[nH]c3ccccc23)ccc1OCc1ccccc1F`, the AC50 is 25.1 µM (active). Consider `COc1ccc(-n2c(=O)c(-c3cn(C)c4ccccc34)nc3cnc(OC)nc32)cc1`, for which the “activity, negative = inhibition” value is -22%. As for `COc1ccccc1OCCCCCc1c(C)n[nH]c1C`, the AC50 was 1.78 µM (active).

Take `CN/C(=C\[N+](=O)[O-])NCCSCc1csc(CN(C)C)n1`: the activity, negative = inhibition is -4.81% [at 25.6 µM]. Same read-out and setting: the result for `COc1cc2c3cc1Oc1cc(ccc1O)C[C@@H]1c4c(cc(OC)c(O)c4Oc4ccc(cc4)C[C@H]3[N+](C)(C)CC2)CC[N+]1(C)C` reads -5.47% [at 11.4 µM]; that for `N[C@@H](Cc1ncccn1)C(=O)O`, -7.74% [at 11.4 µM]; that for `COC(=O)C/C=C1\c2ccccc2[C@H](OC)[C@H]1C`, -6.47% [at 11.4 µM]. For `CC(C(=O)Nc1cccnc1)N1C(=O)C2C3C=CC(C3)C2C1=O` (stereo not drawn), the “activity, negative = inhibition” value is -24.9%. On to `Cc1c(C(=O)Nc2ccc(OCc3ccccc3)cc2)cccc1[N+](=O)[O-]`, for which the AC50 entry was “inactive”.

Consider `COc1cccc(C(=O)Nc2cc(C(F)(F)F)ccc2Cl)c1`, for which the AC50 is 2.51 µM (active). For `O=C(c1cnccn1)N1CCC2(CC1)CCN(c1ccccc1)CC2`, the “activity, negative = inhibition” value is -10.3%. In the case of `CCOc1ccc(/C=C/C2=Cc3c(sc(NC(=O)CSc4n[nH]c(N)n4)c3C#N)C(C)(C)C2)cc1`, the “activity, negative = inhibition” value is -14.8%. Regarding `O=C(O)[C@@H]1CS[C@@]2(CCCN(Cc3ccccc3)C2)N1`, the activity, negative = inhibition was -12% [at 2.29 µM].

On to `O=c1cc(N2CCCCC2)c(-c2ccccc2)nn1Cc1ccccc1Cl`, for which the AC50 is 1.26 µM (active).
